Screens from PubChem BioAssay.
A selection: hits, their analogues and other compounds. The true share with any hit is near 3.7%.
WRN helicase inh: qHTS for Inhibitors of WRN Helicase. Bifunctional 3'-5' exonuclease/ATP-dependent helicase WRN (Homo sapiens), Q14191. WRN helicase unwinding, fluorescent forked duplex, kinetic. Potency, µM (highest dose often 114 µM), most hits filed as inhibitors. hit rate 0.46% among 360,000. AID 651768, 2012; also: nearly all actives have a fitted effect of over 55% in size
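Screening of the MLSMR collection measured strand separation of a quenched forked DNA duplex (100 nM) by 20 nM WRN with 2 mM ATP, all final. Compounds were preincubated with enzyme 15 min at room temperature.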
PI5P4Ka inh: qHTS for Inhibitors of phosphatidylinositol 5-phosphate 4-kinase (PI5P4K); AID 652105, 2013; max response, %; hit rate 1.2% among 330,000; PI5P4Kalpha enzyme, ADP-Glo luminescence, 60 min; active compounds read low; active = max response of -50% or lower; inconclusive = between -30% and -50%; inactive = -30% or higher; also: value at the top dose of about 77 µM
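Reactions run in 0.038 M HEPES pH 7.4, 0.28 mM EGTA, 0.1% CHAPS and 5% DMSO, with PI5P4Kalpha, substrate, compound and 5 microM ATP final, one hour at room temperature. Readout is ADP-Glo luminescence.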
PLK1 PBD block: qHTS for Inhibitors of PLK1-PDB (polo-like kinase 1 - polo-box domain): Primary Screen; Serine/threonine-protein kinase PLK1 (Homo sapiens), P53350; Plk1 PBD binding of FITC phosphopeptide, fluorescence polarization; Potency, µM, hits mostly inhibitors; hit rate 2.8% among 360,000; AID 720504, 2013; also: series mostly up to about 57 µM; nearly all actives have a fitted effect of over 65% in size
TCR activator: Activators of T cell receptors: qHTS campaign. primary human leukocytes, anti-CD3, IL-2 HTRF, 48 h. Potency, µM (highest dose often 9.22 µM), actives largely listed as activators. 330,000 tested, under 10 active. AID 504894, 2011
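Primary human leukocytes receive a-CD3 beads and test compound and are incubated 48 hr. Secreted IL-2 is then assayed by HTRF, measuring 665nm acceptor emission after 320nm excitation of the europium donor.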
VDR inhibitor: Inhibitors of the vitamin D receptor (VDR): qHTS; VDR-SRC2-3 peptide fluorescence polarization, 2 h; Potency, µM, hits mostly inhibitors; hit rate 0.93% among 400,000; AID 504847, 2011
Target sequence (P11473 whole entry, looked up): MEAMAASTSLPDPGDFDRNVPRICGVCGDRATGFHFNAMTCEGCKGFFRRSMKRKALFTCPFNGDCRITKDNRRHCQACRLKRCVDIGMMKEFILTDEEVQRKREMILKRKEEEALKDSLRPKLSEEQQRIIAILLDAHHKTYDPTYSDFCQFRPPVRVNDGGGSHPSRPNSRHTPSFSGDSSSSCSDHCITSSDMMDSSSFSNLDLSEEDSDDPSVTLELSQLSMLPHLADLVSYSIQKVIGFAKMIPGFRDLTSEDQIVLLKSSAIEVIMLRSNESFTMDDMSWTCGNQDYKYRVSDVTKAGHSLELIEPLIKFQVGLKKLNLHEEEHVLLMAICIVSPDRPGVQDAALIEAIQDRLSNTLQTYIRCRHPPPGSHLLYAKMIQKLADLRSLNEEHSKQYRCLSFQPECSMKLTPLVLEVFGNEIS
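FP read-out; VDR + SRC2-3 coactivator peptide; 23 nl compound by pintool; 2 h RT incubation; reagents held at 4 deg C, protected from light.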
FEN1 inhibitor: qHTS Assay for the Inhibitors of Human Flap endonuclease 1 (FEN1). P39748. Recombinant FEN1 flap cleavage, fluorescence, 15 min. Potency, µM (highest dose often 114 µM), actives largely listed as inhibitors. hit rate 0.35% among 390,000. AID 588795, 2011; also: nearly all actives have a fitted effect of over 65% in size
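FEN1 at 10 nM preincubated with compounds 15 min at room temperature, then flap DNA substrate added at 50 nM final. Signal read at 0 and 15 min; concentration-response fitted with four-parameter Hill equation.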
Large screens that a line does not name were inactive. Unless noted, calls follow the shape of the dose curve; as a rule, active = well fitted curve in the direction sought with a large enough effect; inconclusive = small, poorly fitted or top-dose-only effect, or another doubt; inactive = no such curve, though single readings can be large; an effect the other way counts as inactive or inconclusive.

COc1ccc(CCNC(=O)Cn2c(=O)c3cccn3c3ccccc32)cc1OC	none (no result: WRN helicase inh, PI5P4Ka inh, PLK1 PBD block, TCR activator)
O=C(Nc1ccc(Cl)cc1Cl)c1ccc2c(c1)OCCO2	none
CN(C(=O)COC(=O)c1ccc(=O)n(Cc2ccccc2)n1)c1ccccc1	PI5P4Ka inh inconclusive, PLK1 PBD block 17µM, VDR inhibitor inconclusive, FEN1 inhibitor inconclusive
CCc1ccc(NC(=O)CSc2nnc(-c3ccccc3)n2C)cc1	none (no result: WRN helicase inh, PI5P4Ka inh, PLK1 PBD block, TCR activator, VDR inhibitor)
CCOc1ccccc1Nc1ccc2cc(S(=O)(=O)N3CCCCC3)ccc2n1	none (no result: WRN helicase inh, PI5P4Ka inh, PLK1 PBD block, TCR activator)
COc1ccccc1NC(=O)Cc1c(C(=O)O)[nH]c2ccc(Cl)cc12	none (no result: WRN helicase inh, PI5P4Ka inh, PLK1 PBD block, TCR activator)
O=C(O)CC(NC(=O)CCc1ccccc1)c1ccc(Cl)cc1 (configuration not stated)	none
COc1cc(/C=C2/SC(=O)N(Cc3ccccc3)C2=O)ccc1OCc1ccncc1	none
CCCc1cc(=O)oc2cc(C)c3c(-c4cccc(OC)c4)coc3c12	none (no result: WRN helicase inh, PI5P4Ka inh, PLK1 PBD block, TCR activator)
Nc1cccc(N2C(=O)c3cccc4c(N)ccc(c34)C2=O)c1	PLK1 PBD block 11µM
CC(C)OC(=O)n1c(=S)oc2ccccc21	none (no result: PI5P4Ka inh)
CC(C)c1ccc(NC(=O)C2CCCN(S(=O)(=O)c3ccc4[nH]c(=O)ccc4c3)C2)cc1 (configuration not stated)	none (no result: WRN helicase inh, PI5P4Ka inh, PLK1 PBD block, TCR activator)
C=CCNc1ncnc2c1cnn2-c1ccc(Cl)cc1	PLK1 PBD block 21µM, VDR inhibitor inconclusive
CCN(CC)c1nc(N)c2c(N)n(-c3ccccc3C)c(=S)c(C#N)c2c1C#N	WRN helicase inh inconclusive, PI5P4Ka inh inconclusive, PLK1 PBD block 27µM, VDR inhibitor inconclusive (no result: TCR activator)
O=C(N/N=C/c1c[nH]c2ccccc12)c1cc(-c2ccc(-c3ccccc3)cc2)n[nH]1	none (no result: PI5P4Ka inh)
CCc1nnc(NS(=O)(=O)c2ccc(NC(=S)NC(=O)/C=C/c3ccc(F)cc3)cc2)s1	WRN helicase inh inconclusive, PI5P4Ka inh inconclusive, PLK1 PBD block 17µM, VDR inhibitor inconclusive
CCCc1nc(SCC(=O)c2ccc3c(c2)NC(=O)CO3)[nH]c(=O)c1CC	PLK1 PBD block 19µM, VDR inhibitor inconclusive
COc1ccc(-c2nc3ccccc3c(=O)n2NC(=S)N(C)C)cc1	PI5P4Ka inh inconclusive, PLK1 PBD block 4.7µM, VDR inhibitor 35µM
COc1ccc(CCn2c3c(c(=O)[nH]c2=S)CN(Cc2ccccc2)CN3)cc1OC	VDR inhibitor 89µM (no result: WRN helicase inh, PI5P4Ka inh, PLK1 PBD block, TCR activator)
COC(=O)c1c(-c2ccccc2)csc1N	PLK1 PBD block 11µM (no result: TCR activator)
COC(=O)c1ccc(-c2ccc(C(c3c(C)[nH][nH]c3=O)c3c(C)[nH][nH]c3=O)o2)cc1	WRN helicase inh inconclusive, PI5P4Ka inh inconclusive, PLK1 PBD block 11.9µM, VDR inhibitor 35.5µM
Cc1cccc(N2CCN(C(=O)CCS(=O)(=O)c3ccc4c(c3)NC(=O)CO4)CC2)c1C	PLK1 PBD block 12µM, VDR inhibitor inconclusive
NS(=O)(=O)c1ccc(Nc2nc(-c3ccc4ccccc4c3)cs2)cc1	none (no result: PI5P4Ka inh)
COc1ccc(/C=N/OCC(=O)Nc2nc3ccccc3s2)cc1OC	PLK1 PBD block 17µM, VDR inhibitor inconclusive
O=C1NCc2c1c1c3ccccc3[nH]c1c1[nH]c3ccccc3c21	none (no result: WRN helicase inh, PI5P4Ka inh, PLK1 PBD block, TCR activator)
O=C(/C=C/c1cccs1)NC1CCS(=O)(=O)C1 (configuration not stated)	PLK1 PBD block 26.7µM, VDR inhibitor 89.1µM
O=C1NC(=Nc2ccccc2Cl)S/C1=C\c1cccc([N+](=O)[O-])c1O	PI5P4Ka inh -85, PLK1 PBD block 27µM, VDR inhibitor 79µM, FEN1 inhibitor inconclusive
CC1=NN(c2ccc(Cl)cc2)C(=O)C1C(c1ccccc1O)c1c(C)[nH]n(-c2ccc(Cl)cc2)c1=O (configuration not stated)	WRN helicase inh inconclusive, PLK1 PBD block 24µM, FEN1 inhibitor inconclusive
C=CCOc1c(OC)cc(/C=N/Nc2cccc(C(=O)O)c2)c(Br)c1Br	PLK1 PBD block 30µM, VDR inhibitor inconclusive
Clc1ccc(C(c2ccccc2)N2CCNCC2)cc1 (configuration not stated)	none (no result: PI5P4Ka inh)
COc1ccc(NC(=S)NC(NC(=O)c2cccc(Cl)c2)C(Cl)(Cl)Cl)c([N+](=O)[O-])c1 (configuration not stated)	none (no result: PI5P4Ka inh)
S=c1ccss1	VDR inhibitor 20µM (no result: WRN helicase inh, PI5P4Ka inh, PLK1 PBD block, TCR activator, FEN1 inhibitor)
Cc1cccc[n+]1C1C(c2ccccc2)C(C#N)=C(C(=C=[N-])C#N)NC1(O)C1CC1 (configuration not stated)	WRN helicase inh inconclusive, PI5P4Ka inh -74, PLK1 PBD block inconclusive
